Assay [1] can be described thus: resazurin metabolic signal in HepG2 cells – cell-based, resazurin fluorescence, 24 h, PK04 Diversity Set, profiling panel (AID 1172). Also: test concentration not given here. Conditions: HepG2 viability, higher = more signal. (The colour change of resazurin is a common sign of viable cells or microbes.)
Assay [2] is described as follows: budding yeast growth changes without added modifier – OD600, strain BY4716, 24 h, basal condition, primary screen (AID 1173). Particulars: S. cerevisiae BY4716 growth, OD600, 24 h; higher = more signal, called active from +8 up or from −8 down.
Assay [3] is described as follows: viability profiling in MM1S myeloma cells – cell-based, resazurin fluorescence, basal, 24 h, PK04 Diversity Set, profiling panel (AID 1174).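 Also: MM1S multiple myeloma cell line; test concentration not given here.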 Particulars: higher = more signal, called active from +8 up or from −8 down.
Assay [4] concerns the target Dihydroorotate dehydrogenase (quinone), mitochondrial (Plasmodium falciparum (isolate 3D7)) (UniProt Q08210). As to the kind of experiment: inhibition of P. falciparum DHODH – biochemical, C-terminal His tag, absorbance 600 nm, primary screen (AID 1175).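 Also: recombinant parasite enzyme with a five histidine tag at its C terminus; test concentration not given here.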 Particulars: PfDHODH enzyme, DCIP absorbance 600 nm; higher = more signal, called active from +8 up or from −8 down.

The nature of assay [5]: inhibition of PAO1 biofilm formation – strain PAO1, LB-PBS medium, absorbance 600 nm, primary screen (AID 1176). Also: test concentration not given here. Conditions: P. aeruginosa PAO1 growth/biofilm, A600, 12 h; higher = more signal.
The nature of assay [6]: growth modulation of vineyard yeast isolate – strain RM11-1a, OD600, basal, 24 h, primary screen (AID 1177).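 Also: cultures grown under basal conditions with no added stressor; test concentration not given here.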 Conditions: S. cerevisiae RM11-1a growth, OD600, 24 h; higher = more signal, called active from +8 up or from −8 down.
Assay [7] is described as follows: growth of efflux-deficient E. coli DRC39 – strain DRC39, OD650, 24 h, E. coli filamentation inducers, primary screen (AID 1178).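 Also: growth measured as culture turbidity by optical density at 650 nm; test concentration not given here.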 Particulars: E. coli DRC39 acrAB, higher = more signal, called active from +8 up or from −8 down.
A short description of assay [8]: growth of efflux-deficient E. coli DRC39 – strain DRC39, OD650, 48 h, E. coli filamentation inducers, primary screen (AID 1179).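 Also: screen aims at cell division blockers that make cells filament.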 Particulars: E. coli DRC39 delta-acrAB growth, higher = more signal, called active from +8 up or from −8 down.
The nature of assay [9]: viability profiling in RPMI8226 myeloma cells – cell-based, resazurin fluorescence, basal, 24 h, PK04 Diversity Set, profiling panel (AID 1180).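 Also: RPMI8826 multiple myeloma cell line at 5000 cells per well; test concentration not given here.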 Particulars: higher = more signal.
Assay [10] has as its target E3 ubiquitin-protein ligase XIAP (Homo sapiens) (UniProt P98170). Description: small molecules binding XIAP protein – biophysical, small-molecule microarray, fluorescence 635 nm, primary screen (AID 1181).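 Also: score merges 667 nm emission and signal to noise over triplicate slides.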 Particulars: higher = more signal.

The source made the active and inactive calls. Unless noted, no rule for the calls is given here.

13 compounds from PubChem BioAssay can be followed below.

Sequence of E3 ubiquitin-protein ligase XIAP (Homo sapiens) (P98170 whole entry, looked up): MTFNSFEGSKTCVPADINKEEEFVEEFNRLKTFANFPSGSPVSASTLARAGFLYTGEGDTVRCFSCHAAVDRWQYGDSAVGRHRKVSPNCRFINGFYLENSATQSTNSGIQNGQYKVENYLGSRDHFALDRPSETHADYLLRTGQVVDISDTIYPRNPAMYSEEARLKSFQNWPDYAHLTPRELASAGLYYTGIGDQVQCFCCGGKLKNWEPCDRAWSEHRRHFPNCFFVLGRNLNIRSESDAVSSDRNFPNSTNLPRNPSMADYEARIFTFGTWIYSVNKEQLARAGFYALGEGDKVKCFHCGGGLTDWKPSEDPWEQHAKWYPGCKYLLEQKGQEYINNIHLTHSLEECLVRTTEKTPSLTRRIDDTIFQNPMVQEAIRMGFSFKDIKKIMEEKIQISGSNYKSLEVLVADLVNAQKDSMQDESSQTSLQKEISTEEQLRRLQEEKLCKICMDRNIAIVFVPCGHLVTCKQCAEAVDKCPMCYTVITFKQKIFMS
Sequence of Dihydroorotate dehydrogenase (quinone), mitochondrial (Plasmodium falciparum (isolate 3D7)) (Q08210 whole entry, looked up): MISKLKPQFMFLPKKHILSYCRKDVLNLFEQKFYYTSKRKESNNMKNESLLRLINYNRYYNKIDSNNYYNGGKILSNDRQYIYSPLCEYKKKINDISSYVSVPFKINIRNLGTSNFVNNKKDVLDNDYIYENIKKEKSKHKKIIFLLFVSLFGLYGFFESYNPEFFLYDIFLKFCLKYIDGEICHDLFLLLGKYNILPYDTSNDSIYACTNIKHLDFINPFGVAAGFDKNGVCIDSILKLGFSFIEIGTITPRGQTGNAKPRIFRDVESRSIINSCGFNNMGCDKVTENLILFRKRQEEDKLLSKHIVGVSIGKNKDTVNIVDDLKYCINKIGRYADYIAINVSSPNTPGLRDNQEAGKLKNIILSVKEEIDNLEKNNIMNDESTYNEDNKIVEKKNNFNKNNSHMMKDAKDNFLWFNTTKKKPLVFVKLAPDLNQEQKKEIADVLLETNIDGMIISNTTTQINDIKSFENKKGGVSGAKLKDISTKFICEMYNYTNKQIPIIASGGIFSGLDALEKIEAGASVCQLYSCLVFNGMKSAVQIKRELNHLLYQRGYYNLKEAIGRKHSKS

In the case of `CC(=O)OC[C@H]1O[C@H](CC=NO[C@H](C)c2cn([C@H](CO)Cc3ccccc3)nn2)C=C[C@@H]1OC(C)=O`, the z-score was 0.242 in assay [1]; 1.53 (inactive) in assay [2]; -0.376 (inactive) in [3]; 0.642 (inactive) in assay [5]; 1.57 (inactive) in assay [6]; -0.182 (inactive) in [7]. Moreover, the results for the z-score in [8] and in assay [9] were -0.554 (inactive) and 0.103, respectively. For the same compound, the results for the composite z-score in assay [4] and in assay [10] were 0.53 (inactive) and 0.699, respectively.

With `O=C1[C@H]2[C@H]3[C@H](O)[C@H](O)CC(=NOC[C@@H](O)COCc4ccco4)[C@H]3CC[C@H]2C(=O)N1C[C@@H]1CCCO1`, the z-score was 0.639 in assay [1]; 0.0107 (inactive) in assay [2]; -0.324 (inactive) in assay [3]; 0.07 (inactive) in assay [5]; -0.0915 (inactive) in assay [6]; -0.481 (inactive) in [7]. Further, the z-score in [8] was -0.467 (inactive); in [9], 0.15. Also, the composite z-score in assay [4] was -0.199 (inactive); in assay [10], -0.217.

On to `O=C1C2=CC[C@H]3C(=O)N(c4cccc(Oc5ccccc5)c4)C(=O)[C@H]3[C@H]2[C@H](O)[C@@H]2O[C@H]12`, for which the z-score in [1] was -1.02; in [2], -1.72 (inactive); in [3] it was -6.54 (inactive); in [5] it was -0.261 (inactive); in assay [6] it was -0.0295 (inactive); in [7], -0.392 (inactive). In addition, the z-score in assay [8] is -0.281 (inactive); in [9], -3.76. In addition, the composite z-score in assay [4] is -1.2 (inactive); in assay [10], 0.0506.

`CC(C)CON=C1C[C@@H](O)[C@@H](O)[C@@H]2[C@@H]3C(=O)N(c4ccc(F)cc4F)C(=O)[C@@H]3CC[C@H]12`: the z-score in [1] is 0.806; in assay [2], -0.406 (inactive); in assay [3] it was 0.686 (inactive); in assay [5], 0.246 (inactive); in assay [6] it was -0.554 (inactive); in [7], 0.404 (inactive). Moreover, the z-score in assay [8] was -0.382 (inactive); in assay [9], 0.17. For the same compound, the composite z-score in [4] was -0.223 (inactive); in assay [10], -0.138.

With `CCCNC(=O)OC[C@H]1O[C@H](c2ccccc2)C=C[C@@H]1Oc1ccc(OC)cc1`, the z-score was -0.889 in [1]; -1.88 (inactive) in assay [2]; -1.06 (inactive) in [3]; -0.115 (inactive) in assay [5]; -0.0966 (inactive) in assay [6]; 0.507 (inactive) in [7]. Besides, the z-score in assay [8] was 0.342 (inactive); in [9], -0.35. Besides, the composite z-score is 0.152 (inactive) in assay [4] and -0.0629 in assay [10].

For `COc1ccc(O[C@H]2C=C[C@@H](c3ccccc3)O[C@@H]2CON=C(C)C)cc1`, the z-score in assay [1] is 0.163; in [2], -0.964 (inactive); in [3], -0.253 (inactive); in assay [5], 0.936 (inactive); in assay [6], 0.267 (inactive); in [7], 0.366 (inactive). In addition, the z-score is -1.8 (inactive) in assay [8] and 0.224 in assay [9]. Moreover, the figures for the composite z-score in [4] and in assay [10] were 0.271 (inactive) and 0.511, respectively.

Take `COc1ccc(O[C@H]2C=C[C@@H](c3ccccc3)O[C@@H]2CON=CC[C@@H]2C=C[C@H](OC(C)=O)[C@@H](COC(C)=O)O2)cc1`: the z-score in [1] is 0.185; in assay [2] it was 2.06 (inactive); in assay [3], -0.0893 (inactive); in assay [5], 0.405 (inactive); in assay [6], 1.34 (inactive); in [7] it was 0.503 (inactive). Moreover, the z-score in assay [8] is -0.185 (inactive); in assay [9], -0.604. Besides, the composite z-score in assay [4] is 0.0159 (inactive); in assay [10], 0.0391.

In the case of `CON=C[C@@H](NS(=O)(=O)c1ccc(C)cc1)[C@H](C)C=CCC(=O)OC`, the z-score in assay [1] was 0.27; in assay [2] it was -0.146 (inactive); in assay [3] it was -0.548 (inactive); in [5] it was -0.291 (inactive); in [6], 0.475 (inactive); in assay [7] it was 0.717 (inactive). In addition, the values for the z-score in assay [8] and in [9] were -0.761 (inactive) and -0.484, respectively. Further, the composite z-score in assay [4] was 0.244 (inactive); in assay [10], -0.0773.

Turning to `CCOC(=O)[C@H](Cc1ccccc1)NC(=O)CCC1CC(OC(=O)NCCc2ccc(F)cc2)CC2(CCCC(COC(=O)NCCCN3CCCC3=O)O2)O1` (stereo not given in full), the z-score in [1] is -0.0038; in assay [2], -0.196 (inactive); in [3], 0.374 (inactive); in assay [5] it was 0.781 (inactive); in assay [6], -1.25 (inactive); in assay [7] it was -0.198 (inactive). In addition, the z-score in assay [8] is -0.926 (inactive); in [9] it was 0.898. Besides, the results for the composite z-score in assay [4] and in [10] were -1.73 (inactive) and -0.0622, respectively.

Turning to `CCC=CCCC(OC(=O)c1ccc(Br)cc1)C1=CCCCC1=O` (stereo not given), the z-score was -0.0791 in assay [1]; -2.43 (inactive) in [2]; -1.06 (inactive) in assay [3]; 0.119 (inactive) in assay [5]; -0.791 (inactive) in [6]; 0.181 (inactive) in assay [7]. For the same compound, the results for the z-score in [8] and in assay [9] were 0.0322 (inactive) and -0.88, respectively. Also, the figures for the composite z-score in assay [4] and in [10] were -1.38 (inactive) and -0.291, respectively.

Regarding `O=C1C=C[C@@H](O)[C@@H]2[C@@H]3C(=O)N(c4ccc(F)cc4F)C(=O)[C@@H]3CC[C@@H]12`, the z-score is -0.862 in assay [1]; -1.76 (inactive) in assay [2]; -0.138 (inactive) in assay [3]; 0.565 (inactive) in assay [5]; -2.01 (inactive) in assay [6]; -0.664 (inactive) in assay [7]. Further, the z-score in [8] was -0.52 (inactive); in [9], -0.956. In addition, the composite z-score in assay [4] was -1.11 (inactive); in [10], -0.102.

As to `C=Cc1ccc([C@H]2N[C@H](C(=O)O)CC[C@@H]2C)cc1`, the z-score in [1] is -0.869; in assay [2], -0.366 (inactive); in assay [3], -0.601 (inactive); in assay [5] it was -0.54 (inactive); in assay [6], -0.649 (inactive); in assay [7], 0.505 (inactive). Moreover, the z-score is 0.296 (inactive) in assay [8] and -0.845 in assay [9]. Moreover, the composite z-score is -0.13 (inactive) in [4] and -0.168 in assay [10].

Turning to `COc1cccc([C@H]2Oc3ccc(OC)cc3C(=NOC[C@@H](O)COCc3ccco3)[C@@H]2O)c1`, the z-score in assay [1] was -0.949; in assay [2], -1.38 (inactive); in assay [3], -1.19 (inactive); in [5], -0.254 (inactive); in assay [6], -2.29 (inactive); in assay [7] it was 0.0207 (inactive). The z-score in assay [8] was -0.947 (inactive); in assay [9] it was -0.825. Further, the figures for the composite z-score in assay [4] and in [10] were -1.58 (inactive) and 0.0785, respectively.
